High-throughput results (PubChem)
IMPase cell inh = IMPase inhibition in cells; CHO-M1 cells, IP1 accumulation, HTRF TR-FRET ratio; inhibition (IP1 accumulation), % at 46.1 µM; 120,000 tested, under 10 active; active = well fitted curve in the direction sought with a large enough effect in the signal ratio, not every such curve was filed as active; inconclusive = small, poorly fitted or top-dose-only effect, or a change in a side signal; inactive = no such curve, though single readings can be large or run the other way; the % refers to the signal ratio;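 also: cells stimulated with carbachol in lithium chloride buffer; plate controls were DMSO basal wells for no effect and reference inhibitor wells for full effect; higher means more IMPase inhibition seen as more IP1 and lower FRET ratio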
Target sequence (P97697 whole entry, looked up): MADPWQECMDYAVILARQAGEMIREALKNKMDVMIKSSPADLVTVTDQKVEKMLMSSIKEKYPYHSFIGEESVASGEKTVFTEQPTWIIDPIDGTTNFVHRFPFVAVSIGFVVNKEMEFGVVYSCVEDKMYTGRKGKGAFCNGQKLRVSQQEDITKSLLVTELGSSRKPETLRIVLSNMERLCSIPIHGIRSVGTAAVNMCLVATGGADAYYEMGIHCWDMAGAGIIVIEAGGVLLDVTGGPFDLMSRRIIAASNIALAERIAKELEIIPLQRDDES
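Seeded CHO-M1 cells were dosed with compound at up to 46 uM, stimulated with carbachol for 30 min, then lysed in IP-One detection reagents. Higher IP1 lowers the TR-FRET signal.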
ALDH1A1 inh = inhibitors of human aldehyde dehydrogenase 1A1; actives 7.3% (n = 220,000); Potency, µM (doses to about 75.3 µM), for inactives: top-dose activity, negative = inhibition, actives largely listed as inhibitors; P00352; Purified ALDH1A1, NADH fluorescence, propionaldehyde substrate;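 also: potency is read from the fitted curve at half-maximal effect; plate controls were no enzyme wells and a reference inhibitor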
HPGD block = inhibitors of human 15-hydroxyprostaglandin dehydrogenase (HPGD); purified HPGD, NADH fluorescence kinetic, PGE2 substrate; Potency, µM, without a hit: top-dose activity change, negative = inhibition, most hits filed as inhibitors; actives 4.3% (n = 150,000); also: potency is read from the fitted curve at half-maximal effect
Target sequence (P15428 whole entry, looked up): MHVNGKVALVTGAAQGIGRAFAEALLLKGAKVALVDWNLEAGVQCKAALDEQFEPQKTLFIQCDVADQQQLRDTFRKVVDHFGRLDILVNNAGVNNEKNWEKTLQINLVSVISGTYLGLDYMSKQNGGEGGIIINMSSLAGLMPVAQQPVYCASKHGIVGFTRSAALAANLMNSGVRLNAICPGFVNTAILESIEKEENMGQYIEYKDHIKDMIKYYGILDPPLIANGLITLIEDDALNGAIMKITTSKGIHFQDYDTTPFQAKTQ
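20 nM HPGD preincubated 15 min at room temperature with compound in 50 mM Tris-HCl pH 8, 0.01% Tween 20. Started with 1 mM NAD+ and 30 uM prostaglandin E2; NADH fluorescence (360/450 nm) read 5 times over 30-s intervals, last minus first.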
* hit, by the source's call; ? = inconclusive; / = not tested or not shown; ! = a repeat was not active; [ ] = remark or other dose. In the library only some 9% were active in any assay of this set; here they are far more common. Unless noted, calls follow the shape of the dose curve; as a rule, active = well fitted inhibition curve with a large enough effect (not every such curve was filed as active); inconclusive = small, poorly fitted or top-dose-only effect, or another doubt; inactive = no such curve, though single readings can be large or run the other way. Unless noted, % is scaled to controls: 0 for no effect and ±100 for the full control effect.

SMILES	IMPase cell inh	ALDH1A1 inh	HPGD block
Cc1cn(C2OC(COC(=O)c3ccccc3)C(OC(=O)c3ccccc3)C2OC(=O)c2ccccc2)c(=O)[nH]c1=O (stereo not drawn)	-3.8	11.6%	-11.8%
Cc1cc(C)n(CC(=O)O)c(=O)c1[N+](=O)[O-]	/	-28.0%	/
CCC(C)Oc1ccccc1C1CC(=O)NC2=C1C(=O)CCC2 (stereo not drawn)	-12.3	-3.4%	-10.5%
O=C(NCCc1c[nH]c2ccccc12)/C(=C\c1cccnc1)NC(=O)c1ccccc1F	/	-1.9%	/
COc1ccc(S(=O)(=O)N2CCC(C(=O)Nc3ccccc3C)CC2)c2cccnc12	2.2	22.4µM*	-18.5%
COc1ccc(N=C2CC(C)(C)CC(=O)/C2=C(/O)c2ccccc2)cc1	/	11.4%	/
Cc1cnc(C(=O)OCC(=O)NC2CCCCCC2)cn1	/	-2.2%	/
CCC(Sc1ccc(C(=O)O)cc1)C(=O)O (stereo not drawn)	?	-3.2%	-6.8%
CCN1C(=O)c2cccc3c(S(=O)(=O)NCc4ccco4)ccc1c23	-1.8	?	-5.6%
CC(=O)Nc1ccc(N(C(=O)CNC(=O)c2ccco2)C(C(=O)NCc2ccco2)c2ccccc2F)cc1 (stereo not drawn)	/	7.94µM*	/
CCCCCSc1nnc2c(n1)OC(c1ccc(C)s1)N(C(C)=O)c1ccccc1-2 (stereo not drawn)	11.9	/	/
COc1ccccc1NC(C#N)c1ccccc1OCc1ccccc1 (stereo not drawn)	/	17.8µM*	-10.1%
Cc1cccn2c(=O)c(/C=C(\C#N)S(=O)(=O)c3ccccc3)c(N3CCC(C(N)=O)CC3)nc12	3.9	?	28.2µM*
Cc1onc(-c2ccccc2Cl)c1C(=O)Nc1ccc(-n2nncc2C(C)(C)C)cc1	4.1	?	-1.9%
CC(=O)Nc1ccc(N/C=C/C(=O)c2ccco2)cc1	3.2	4.47µM*	25.1µM*
C=C(C)CNC(=S)NNC(=O)c1ccc(Br)cc1	3.0	-8.8%	-12.8%
CC(NC(=O)/C=C/c1ccco1)c1nc2ccccc2n1Cc1ccccc1F (stereo not drawn)	/	?	-11.8%
O=C(N1CCCCC1)N1CCN(C(=O)N(c2ccccc2)c2ccccc2)CC1	0.3	11.2µM*	-1.5%
CC(C)c1ccc(NC(=O)CNS(=O)(=O)c2ccc(F)cc2)cc1	/	-0.3%	/
Cc1ccn2cc(CCNC(=O)c3ccc(Br)o3)nc2c1	-2.6	5.7%	-9.2%
Cc1cccc(-n2cc(CN3CCCN(C=O)CC3)c(-c3cccc(F)c3)n2)c1	/	10µM*	/
CCOC(=O)c1c(-c2ccc(F)cc2)csc1NC(=O)C1CCCO1 (stereo not drawn)	/	11.2µM*	/
N#CC1=C(SCc2ccccc2)NC(=O)CC1c1ccco1 (stereo not drawn)	7.9	22.4µM*	-28.4%
CN(C)c1ccc(C(=O)OCc2ccccc2)cc1	8.2	?	?
CCCCNC(=O)c1onc(CSc2ccccc2)c1C(=O)O	-8.8	-3.8%	-18.8%
SMILES	IMPase cell inh	ALDH1A1 inh	HPGD block
CCOC(=O)C1=NN(c2ccccc2C)C2=NC(C)=C(C(=O)OC)C(c3cccc(OC)c3)N12 (stereo not drawn)	/	-3.8%	-11.9%
CC1(C)CC(=O)C/C(=N\NC(=O)C2CC2c2ccccc2)C1 (stereo not drawn)	/	31.6µM*	/
COc1ccc2oc(-c3ccc(NC(=O)c4ccc(Cl)cc4Cl)cc3)nc2c1	1.8	/	/
CCOC(=O)/C=C1\CC(=O)Nc2nonc2N1	-2.7	2.2%	31.6µM*
O=C(c1cc2ccccc2oc1=O)N1CCN(c2ccc(Cl)cc2)CC1	8.2	/	/
S=C(Nc1ccccc1)N1CCCCC1	0.5	3.4%	-4.8%
CCOC(=O)CSc1nnc2n(-c3ccccc3)c(=O)c3c4c(sc3n12)CC(C(C)(C)C)CC4 (stereo not drawn)	-0.8	/	/
CCOc1ccc(-n2c(C)cc(/C=N\NC(=O)CC(=O)NC3CCCCC3)c2C)cc1	/	-8.0%	-8.5%
COc1ccc(OC)c(C(c2nnnn2Cc2ccccc2)N2CCN(C)CC2)c1 (stereo not drawn)	9.5	4.2%	-0.1%
CCN(CC)S(=O)(=O)c1ccc(N2CCOCC2)c(NS(=O)(=O)c2ccc(C(C)C)cc2)c1	/	-1.5%	-4.2%
CC12CN3CC(C)(CN(C1)C3c1ccc(Cl)cc1Cl)C2O (stereo not drawn)	6.8	2.5%	-4.5%
COc1cc(CNc2ccc(CNc3ncn[nH]3)cc2)ccc1OCc1ccccc1	0.7	8.1%	-18.4%
CC1(C)Cc2nc3sc4c(SCC(=O)NCc5ccccc5)ncnc4c3cc2CO1	4.3	7.94µM*	-24.8%
Cc1sc(-c2ccncc2)nc1OC(=O)c1ccc(F)cc1F	/	5.4%	/
O=C(Cc1ccccc1)Nc1ccc(N2CCCCC2)cc1	/	-3.2%	/
COc1ccc(Cl)cc1NC(=O)C(=O)NCc1ccc(Cl)cc1	4.7	/	/
CCc1ccccc1NC(c1nnc(-c2cccc(F)c2)o1)c1ccc(F)cc1Cl (stereo not drawn)	-2.7	/	/
COc1cccc(NC(=O)CSc2nc3n[nH]c(C)c3c(=N)n2-c2cccc(OC)c2)c1	6.5	?	?
CCOc1cc(/C=C2/C(=N)N3OC(C)=CC3=NC2=O)ccc1OCCOc1ccccc1	6.5	?	?
Clc1ccc(C2=NNC(=NCc3ccc4c(c3)OCO4)SC2)cc1	-5.7	22.4µM*	/
O=c1c2ccccc2nnn1CSc1nnc2ccccn12	-3.9	-0.6%	-4.8%
O=C(CNC(=O)c1ccc(S(=O)(=O)N2CCCC2)cc1)N/N=C/c1c(Cl)cccc1Cl	/	?	-15.7%
O=C(Nc1cccc(C(F)(F)F)c1)c1ccc2nc(-c3ccco3)c(-c3ccco3)nc2c1	11.0	0.398µM*	?
CCc1ccc(NS(=O)(=O)c2ccc3oc(=O)c4ncn(CC)c4c3c2)cc1	-1.1	/	/
COc1ccccc1Nc1ncccc1C(=O)NCc1ccccc1	1.7	-4.0%	-17.8%
SMILES	IMPase cell inh	ALDH1A1 inh	HPGD block
CCC(C)(C)NC(=O)C(Sc1ccccc1)c1ccccc1 (stereo not drawn)	/	5.1%	/
COc1ccc(N2C(=O)CSC2c2cccc(OC)c2OC)cc1 (stereo not drawn)	/	-3.8%	-1.9%
COc1ccccc1CN1CCNC(=O)C1CC(=O)NCCOc1cccnc1 (stereo not drawn)	/	-2.0%	/
CCOc1ccc2c(O)csc2c1	7.2	25.1µM*	-15.7%
CO/N=C/NC(=O)c1c(OC)ccnc1Oc1ccccc1	-6.9	6.31µM*	-8.5%
C/C(=N\Nc1ccc(S(=O)(=O)Nc2ccccc2)cc1[N+](=O)[O-])c1ccncc1	/	1.6%	/
CCOc1ccc(C(=O)NNC2CC(=O)N(Cc3ccc(Cl)cc3)C2=O)cc1OC (stereo not drawn)	/	2.2%	/
CC(=O)N(C1=C(O)c2ccccc2C(=O)C1=O)C1CCCCC1	1.6	10µM*	-26.3%
CCc1nnc(NS(=O)(=O)c2ccc(N/C=C\C(=O)c3cccc(OC)c3)cc2)s1	/	-9.2%	/
Cc1nn(Cc2ccccc2)c(C)c1NC(=O)CCCn1nc(C)c([N+](=O)[O-])c1C	/	?	-12.9%
C[C@@H]1OC(OC2C(OC3CC[C@@]4(C)C5CC=C6C7CC(C)(C)CC[C@@]7(C(=O)O)CCC6(C)C5(C)CCC4[C@]3(C)CO)OCC(O)C2O)C(O)C(O)C1O (stereo partly drawn)	/	5.4%	-5.4%
Cc1ccc(C(=O)N2CCSCC2)cc1	-3.8	0.4%	0.282µM*
Cc1ccc2c(c1)c(=O)c1ccccc1n2CCCC(=O)Nc1ccc(F)cc1F	-1.9	/	/
Cc1cc2ccccc2n1CCNC(=O)c1ccc(Br)o1	/	5.62µM*	/
COc1ccc(NC(=O)c2cccc(OS(=O)(=O)N(C)C)c2)cc1	/	3.98µM*	/
Cc1nn(-c2nnc(NCc3ccccc3)nn2)c(C)c1Br	/	28.2µM*	14.1µM*
